# Data: PubChem BioAssay AID651558 (National Center for Advancing Translational Sciences (NCATS), 2012)
# About 480 (40%) of roughly 1,200 compounds were called active. Inconclusive results (about 29%) are left out. The call rests on the fitted dose curve; in most records, active means well fitted inhibition curve with a large enough effect; inconclusive means small, poorly fitted or top-dose-only effect; inactive means no such curve, though single readings can be large or run the other way. This is one part of the list.
# Experiment: qHTS Assay to Find Inhibitors of Chronic Active B-Cell Receptor Signaling: Hit Validation in Primary Screen; further: nearly all actives have a fitted effect of over 75% in size
# Details: ABC-DLBCL IkB-luc/CBR ratio luminescence, 4 h; series mostly up to 46.1 µM
# Text: Diffuse large B-cell lymphoma (DLBCL) is the most common category of non-Hodgkin lymphoma, with ~20,000 new cases per year in the United States. DLBCL should be regarded as a collection of different neoplasms. Microarray gene expression analysis has defined two principal types of DLBCL, named for their similarity to normal B cell stages or activation states: a germinal center B-cell (GCB) type, and an activated B-cell (ABC) type. In ABC-DLBCL, a constitutive high-level activity of the NF-kappaB family of transcription factors has been observed (1) and NF-kappaB target genes are more highly expressed in ABC primary tumors than in GCB tumors. Functional studies have shown a constitutive high-level activity of the IkappaB (inhibitor of kappa-B) kinase (IKK) complex. […] Further analysis of DLBCL primary tumors for NF-kappaB target gene expression imply that although CARD11 is required for constitutive IKK activity in all ABC-DLBCL lines, mutations in CARD11 may be the root cause of IKK activation only in lines or tumors with such mutations. In other words, CARD11 mutations may explain NF-kappaB activation in only 10% of ABC-DLBCL cases. […] This process has been termed 'chronic active BCR signaling' (CABS). The goal of this screen is to find small-molecule inhibitors of the CABS pathway found in ABC-DLBCL lines using a cell-based assay that measures IkappaBalpa stability, which has already been extensively validated in the OCI-Ly3 line (PubChem AID:445; REF: 4). […] A cell-sensor assay for I-kappa-B-alpha stabilization has been developed. The assay uses green (CBG68) and red (CBR) emitting beetle luciferases [Chroma-GloTM developed by Promega Corp.] where the green luciferase is fused to IkappaBalpha and the red luciferase is present in its native state. Both luciferase genes are stably present in the TMD8 human ABC DLBCL cell line, but their expression is under the control of tetracycline-inducible promoters. Following the addition of doxycycline to induce expression of the luciferases, the green luminescence in control cultures rises only slowly because the CBG fusion partner IkappaBalpha is targeted by IKK activity for rapid degradation. In contrast, green luminescence rises rapidly in the presence of proteasome inhibitors or IKK inhibitors. The rise in red luminescence of CBR is not affected by proteasome or IKK inhibitors, and serves as normalization for cell number and nonspecific effects. Compounds were screened as a concentration-titration series that ranged from 46 uM to 3 nM. NIH Molecular Libraries Probe Production Network [MLPCN] NIH Chemical Genomics Center [NCGC] MLPCN Grant: R03 DA031086 PI Name: Dr. R. Eric Davis
# Cells were seeded in 1536-well plates at 5000 cells/4uL in IMDM medium containing 0.5% FBS, w/o phenol red, 1% penicillin/streptomycin. Then, 23 nL of compounds or DMSO were delivered to each well using a pin tool. One uL 20ng/ml doxycycline was then dispensed into white solid 1536-well plates and the plates were incubated at 37C/5% C02 in a cell incubator for 4 hrs. Then 4 uL luminescent substrate mix (in-house prepared: 150 mM Tris-Cl, pH 7.6, 3 mM MgCl2, 1% Triton X-100, 5 mM DTT, 0.2 mM CoA, 0.15 mM ATP, 5 mM D-luciferin, final concentrations) was added to each well. The plate was incubated at r.t. for 10-15 min. The plates were measured on a ViewLux plate reader for green luminescence (540/20 nm filter) and red luminescence (618/8 nm filter). The green and red luminescent signals were corrected for red and green luminescence filter overlap using previously determined filter calibration constants (determined using the procedure outlined in the Promega Technical Manual; REF 4). The %Activity was determined from the ratio of corrected green/red luminescent values. MG132 were used as control. Green luminescent and ratio %Activity was determined by normalizing to the difference in signal between basal cells (0% Activity) and cells incubated with 10 uM of the proteasome inhibitor MG-132 (100% Activity). […]
# Potency means the concentration at half of the fitted maximal effect.
row,SMILES,Potency
1,Cc1cc(C)c(C(=O)CN2CCOCC2)c(C)c1,inactive
2,COc1ccc(-c2nn(CCC#N)cc2C(=O)Nc2ccc(C(C)=O)cc2)cc1[N+](=O)[O-],inactive
3,COc1cc2c(cc1O)CC[C@@H]1[C@@H]2CC[C@]2(C)[C@@H](O)CC[C@@H]12,18400 nM (active)
4,C=CC[C@@H](CC/C=C/C=C/CC/C=C\[C@@H]1CSC([C@@H]2C[C@@H]2C)=N1)OC,820 nM (active)
5,COc1cc([C@@H]2c3cc4c(cc3[C@H](O)[C@H]3COC(=O)[C@H]23)OCO4)cc(OC)c1OC,46.1 nM (active)
6,O=c1c2ccccc2nc(/C=C/c2ccc([N+](=O)[O-])o2)n1-c1ccc(O)cc1,4110 nM (active)
7,COc1cc(C2c3cc4c(cc3CC3COC(=O)C32)OCO4)cc(OC)c1OC (stereo unspecified),inactive
8,COc1ccc(C=C2C(=O)N(C)C(=O)N(C)C2=O)cc1COc1ccc(NC(C)=O)cc1,inactive
9,C#CCOc1cc(C2C3=C(COC3=O)Nc3cc4c(cc32)OCO4)ccc1OC (stereo unspecified),1460 nM (active)
10,COc1cc2c(c(OC)c1OC)-c1ccc(O)c(=O)cc1C(NC(C)=O)CC2 (stereo unspecified),231 nM (active)
11,O=c1c2ccccc2[se]n1-c1ccccc1,20600 nM (active)
12,CC[C@]12CC[C@H](O)CC1=CCC1C2CC[C@]2(C)C(=O)CCC12 (stereo partly specified),inactive
13,COc1ccc(C(=O)Oc2cccc3cccnc23)cc1S(=O)(=O)N1CCOCC1,inactive
14,CCNC(=O)[C@H]1O[C@@H](n2cnc3c(N)ncnc32)[C@H](O)[C@@H]1O,130 nM (active)
15,CN(C)C(=S)SSC(=S)N(C)C,16400 nM (active)
16,C/C(=N\N1CCCCC1)c1c(O)[nH]c(=O)[nH]c1=O,inactive
17,CCC(=NCCC(c1ccccc1)c1ccccc1)c1c(O)[nH]c(=O)[nH]c1=O,20600 nM (active)
18,CCCCOCCCn1c(N)c(C(=O)OCCOC)c2nc3ccccc3nc21,inactive
19,O=C1C(=O)c2cccc3cccc1c23,18400 nM (active)
20,COc1cc2c(c(OC)c1OC)-c1ccc(O)cc1[C@@H](NC(C)=O)CC2,461 nM (active)
21,CCc1ccccc1N1C(=O)/C(=C/c2ccc(N3CCN(C)CC3)o2)C(=O)NC1=S,inactive
